Compounds with a hit are over-represented: about 7.4% of the library has one in this group of screens.
SMN2 splice up = enhancers of SMN2 splice variant expression | Potency, µM (doses to about 46.1 µM), without a hit: top-dose activity change, positive = activation, usual class: activators | 210,000 tested, 2.8% active | AID 1458 | HEK293 SMN2-luciferase splicing reporter, luminescence, 30-36 h; note: % of control where 0% means no effect; nearly all actives have a fitted effect of over 55% in size
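HEK293 cells carry an SMN2 minigene-luciferase reporter in which exon 7 inclusion puts luciferase in frame. Cells were seeded at 2000 cells/well, attached for 10-12 hours, then exposed to compounds for 30-36 hours at 37C before ONE-Glo luminescence.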
NPC1 promoter act = activates the NPC1 promoter; Huh7 NPC1 promoter luciferase reporter, 24 h; Potency, µM (titrated, usually from 9.22 µM), for the others: at the top dose activation, hits mostly activators; 320,000 tested, 2.4% active; AID 485313; note: % of control where 0% means no effect; nearly all actives have a fitted effect of over 60% in size
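Compounds in DMSO were transferred onto Huh7 NPC1-luciferase reporter cells pre-incubated 2 h; after 24 h at 37 °C, Amplite reagent was dispensed and luminescence recorded 10 min later.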
Rab9 promoter act = activates the Rab9 promoter; Huh7 Rab9 promoter-luciferase reporter, luminescence, 24 h; Potency, µM (doses to about 9.22 µM), for inactives: at the top dose activation, negative = inhibition, actives largely listed as activators; 320,000 tested, 2.8% active; note: % of control where 0% means no effect; nearly all actives have a fitted effect of over 60% in size
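Measured in stably transfected Huh7 cells bearing a Rab9 promoter–luciferase construct: 24 h compound treatment at 37 °C, followed by luminescence detection.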
ELG1 genotox = genotoxicity induction in ELG1-luciferase HEK293T cells. HEK293T ELG1-luciferase reporter, luminescence, 16 h. Potency, µM (titrated, usually from 46 µM), inactives show at the top dose activity change, positive = activation, usual class: activators. 330,000 tested, 1.3% active. AID 504466; note: % of control where 0% means no effect; nearly all actives have a fitted effect of over 60% in size
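Reporter readout depends on ELG1 protein level, which increases with genetic stress. After 16 hr compound exposure at 37 °C, luciferase activity was quantified using ONE-Glo.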
FLuc counter = counter-screen for miR-21 project: firefly luciferase inhibitors or activators; P08659; purified FLuc, Km substrates, luminescence inhibition; Potency, µM (series often up to 57.5 µM), for inactives: at the top dose activity change, negative = inhibition, actives largely listed as inhibitors; 360,000 tested, 6.9% active;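 note: plate controls were vehicle for no effect and reference inhibitor for full effect; nearly all actives have a fitted effect of over 55% in size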
Target sequence (P08659 whole entry, looked up): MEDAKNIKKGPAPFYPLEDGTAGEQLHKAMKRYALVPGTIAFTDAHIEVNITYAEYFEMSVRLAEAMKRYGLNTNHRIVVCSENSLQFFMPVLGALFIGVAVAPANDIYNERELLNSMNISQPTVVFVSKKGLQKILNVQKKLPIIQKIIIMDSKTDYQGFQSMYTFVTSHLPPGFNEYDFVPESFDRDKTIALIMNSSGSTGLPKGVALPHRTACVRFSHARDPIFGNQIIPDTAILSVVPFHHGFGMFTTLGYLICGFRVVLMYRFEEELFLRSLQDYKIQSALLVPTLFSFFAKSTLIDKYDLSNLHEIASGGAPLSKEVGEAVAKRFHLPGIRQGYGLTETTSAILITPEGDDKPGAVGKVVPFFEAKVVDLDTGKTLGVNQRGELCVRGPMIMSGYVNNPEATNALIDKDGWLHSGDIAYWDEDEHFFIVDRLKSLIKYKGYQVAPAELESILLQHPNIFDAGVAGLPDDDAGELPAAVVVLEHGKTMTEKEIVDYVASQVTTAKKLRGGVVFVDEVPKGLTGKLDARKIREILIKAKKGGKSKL
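Purified P. pyralis luciferase, 10 nM final, with Km-level 10 uM D-luciferin and 10 uM ATP in 50 mM Tris acetate pH 7.5, 10 mM Mg acetate, 0.01% Tween-20, 0.05% BSA; 6-point qHTS titration about 60 µM downward; luminescence read.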
* hit, by the source's call; [ ] = remark or other dose. Calls come from the whole dose curve; as a rule, active = well fitted curve in the direction sought with a large enough effect; inconclusive = small, poorly fitted or top-dose-only effect, or another doubt; inactive = no such curve, though single readings can be large; an effect the other way counts as inactive or inconclusive. Potency is the fitted concentration of half-maximal effect.

`O=C(NCc1ccc(Cl)cc1)c1noc2c1CCCC2` gave SMN2 splice up -9.5%, NPC1 promoter act 4.6%, Rab9 promoter act 2.7%, ELG1 genotox inconclusive and FLuc counter -12.0%.
Cc1nn(C)c(C)c1CNC(=O)Nc1ccc(Cl)cc1 was read as SMN2 splice up 27.1%, NPC1 promoter act inconclusive, Rab9 promoter act 3.16µM*, ELG1 genotox inconclusive and FLuc counter inconclusive.
`CS(=O)(=O)Nc1ccc(C2=NN(S(C)(=O)=O)C(c3ccc4nccnc4c3)C2)cc1` (stereo not given) gave NPC1 promoter act -0.6%, Rab9 promoter act 11.6%, ELG1 genotox 7.0% and FLuc counter -14.1%.
`COc1ccc(/C=N/Nc2nccnc2Cl)cc1` gave SMN2 splice up 14.1µM*, NPC1 promoter act 1.26µM*, Rab9 promoter act 0.447µM*, ELG1 genotox 1.46µM* and FLuc counter 2.69µM*.
For O=C(/C=C/c1ccc(F)cc1)N1CCCN(C(=O)/C=C/c2ccc(F)cc2)CC1 the results were SMN2 splice up -10.8%, NPC1 promoter act 3.0%, Rab9 promoter act 17.5%, ELG1 genotox 0.4% and FLuc counter inconclusive.
CC(=O)Nc1cccc(-c2csc(NCc3ccccc3)n2)c1 was read as NPC1 promoter act -2.8%, Rab9 promoter act -2.8%, ELG1 genotox 2.4% and FLuc counter 21.3µM*.
Screening CN(CC(=O)Nc1ccc(F)cc1)C(=O)c1cn(-c2ccccc2)nc1-c1cccs1 returned NPC1 promoter act 0.2%, Rab9 promoter act -5.7%, ELG1 genotox -6.5% and FLuc counter inconclusive.
For CCCCn1c(N)c(N(CC(C)C)C(=O)c2cccc(-n3cnnn3)c2)c(=O)[nH]c1=O the results were NPC1 promoter act 1.2%, Rab9 promoter act -3.6%, ELG1 genotox 0.5% and FLuc counter 5.2%.
Screening CCOc1ccc(NC(=O)CSc2oc(-c3ccccc3)nc2S(=O)(=O)c2ccc(Cl)cc2)cc1 returned FLuc counter 2.6%.
For c1ccc(C2=Nn3c(nnc3-c3cc(-c4ccccc4)n[nH]3)SC2)cc1 the results were SMN2 splice up inconclusive, NPC1 promoter act 8.1%, Rab9 promoter act 4.0% and ELG1 genotox inconclusive.
`Fc1cccc(CSc2ncnc3c2ncn3[C@H]2CCCS2)c1` gave SMN2 splice up 1.9%[9.22 µM].
`COc1ccc(-c2nonc2NC(=O)c2ccco2)cc1OC` gave NPC1 promoter act 6.4%, Rab9 promoter act 7.7%, ELG1 genotox -1.3% and FLuc counter 7.6%.
CC(C(=O)N1CCCCCC1)c1ccc([N+](=O)[O-])cc1 (stereo not given) was read as NPC1 promoter act 9.0%, Rab9 promoter act 8.7%, ELG1 genotox -2.4% and FLuc counter -1.8%.
Screening CC(=O)c1ccc(NC(=O)CCc2c(C)nc3cc(-c4ccc(Cl)cc4)nn3c2C)cc1 returned SMN2 splice up -20.7% and FLuc counter 16.9µM*.
Cc1ncc(CO)c(CO)c1O was read as SMN2 splice up 6.1%[20.6 µM], NPC1 promoter act -3.0%, Rab9 promoter act -5.1%, ELG1 genotox 1.8% and FLuc counter 5.3%.
Screening CC(=O)Nc1sc(N/N=C/c2ccc(C)cc2)nc1-c1ccc(C)cc1 returned NPC1 promoter act 7.3%, Rab9 promoter act 3.7%, ELG1 genotox 9.9% and FLuc counter 8.49µM*.
For CCCn1c(/C=N/Nc2nc3ccccc3[nH]2)nc2ccccc21 the results were SMN2 splice up -28.6%, NPC1 promoter act -1.5%, Rab9 promoter act -25.4%, ELG1 genotox inconclusive and FLuc counter 13.5µM*.
Screening N#CCC(=O)N1CC2(CC(c3cccc(NC(=O)COc4ccc(Cl)cc4)c3)=NO2)C[C@@H]1C(N)=O (stereo not given in full) returned NPC1 promoter act -4.1%, Rab9 promoter act -6.9%, ELG1 genotox 0.1% and FLuc counter 15.1µM*.
`Cc1nn(CCOc2ccccc2)c(=O)n1-c1c(F)cccc1F` gave SMN2 splice up 12.6µM*, NPC1 promoter act 2.82µM*, Rab9 promoter act 3.98µM*, ELG1 genotox inconclusive and FLuc counter 23.9µM*.
For O=C(Oc1ccc2ccccc2c1Br)N1CCCCCC1 the results were SMN2 splice up 11.2µM*, NPC1 promoter act 0.501µM*, Rab9 promoter act 0.631µM*, ELG1 genotox inconclusive and FLuc counter 1.35µM*.
O=C(O)c1cc(-c2cccc([N+](=O)[O-])c2)nc2ccccc12 was read as NPC1 promoter act 0.7%, Rab9 promoter act -2.9%, ELG1 genotox 1.7% and FLuc counter 19µM*.
For CC(=O)c1ccc(N2CCN(c3ncnc4onc(-c5ccc(Cl)cc5)c34)CC2)cc1 the results were SMN2 splice up -35.3% and FLuc counter 0.6%.
`Cc1ccc(NC(=O)OCc2cccs2)cc1` gave NPC1 promoter act 1.58µM*, Rab9 promoter act 1.12µM*, ELG1 genotox 2.91µM* and FLuc counter 5.36µM*.
`CN(C)S(=O)(=O)NCCNc1ccc(C(F)(F)F)cc1[N+](=O)[O-]` gave SMN2 splice up 5.9%, NPC1 promoter act -3.5%, Rab9 promoter act 2.0%, ELG1 genotox 3.1% and FLuc counter 19µM*.
`CCOc1ccc(NC(=S)N(CCOC)C(C)c2ccco2)cc1` (stereo not given) gave NPC1 promoter act 0.6%, Rab9 promoter act -4.5%, ELG1 genotox -1.4% and FLuc counter 2.7%.
For CCCCn1c(=O)[nH]c(=O)c2c(C(=O)OCC)cc(-c3ccc(OC(F)F)cc3)nc21 the results were SMN2 splice up 12.5%, NPC1 promoter act 2.2%, Rab9 promoter act -10.9%, ELG1 genotox inconclusive and FLuc counter -1.1%.
Screening Cc1nc2ccc(NC(=O)c3ccc(Cl)c(NC(=O)c4cccs4)c3)cc2s1 returned SMN2 splice up 11.5%, NPC1 promoter act 4.3%, Rab9 promoter act -2.3%, ELG1 genotox 0.9% and FLuc counter 13.5µM*.
`COc1ccc2oc(-c3ccco3)cc(=O)c2c1` gave SMN2 splice up 11.2µM*, NPC1 promoter act 2.51µM*, Rab9 promoter act 0.794µM*, ELG1 genotox inconclusive and FLuc counter 12µM*.
`COC(=O)c1sc(NC(=O)CCCn2nc([N+](=O)[O-])cc2C)c(C(=O)OC)c1C` gave SMN2 splice up -4.9%, NPC1 promoter act -3.3%, Rab9 promoter act -7.3%, ELG1 genotox -5.5% and FLuc counter 2.8%.
O=C(C1=C[C@H](C2CC2)C[C@H](OCc2ccc(CO)cc2)O1)N1CCOCC1 was read as NPC1 promoter act 0.6%, Rab9 promoter act 15.9%, ELG1 genotox 4.5% and FLuc counter 0.3%.
`C/C(=N\NC(=O)c1ccc([N+](=O)[O-])cc1Cl)c1ccccc1` gave NPC1 promoter act inconclusive, Rab9 promoter act 3.55µM*, ELG1 genotox inconclusive and FLuc counter inconclusive.
`O=C(Nc1ccccc1)Nc1ccc(Cl)c(S(=O)(=O)N2CCOCC2)c1` gave SMN2 splice up -20.0%, NPC1 promoter act -8.7%, Rab9 promoter act -7.6%, ELG1 genotox -11.2% and FLuc counter inconclusive.

Screens: PubChem BioAssay, National Center for Advancing Translational Sciences (NCATS)
